High-throughput results as filed in PubChem.
The list is not random: actives were taken first. Their share in the collection is about 21%.
IL-1B inflam inh: qHTS for Inhibitors of Inflammasome Signaling: IL-1-beta AlphaLISA Primary Screen; 360,000 compounds, 4.7% hits; activity change, % at 57.5 µM; THP-1 LPS/ATP IL-1B secretion, AlphaLISA, 16 h; active compounds read low; in the data active = activity change below about -50%; inconclusive = mostly about -30% to -49%
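Secreted IL-1B measured by AlphaLISA bead assay after 16 h compound exposure of THP-1 cells; compounds (final up to 57.5 uM) added 1 h before LPS (250 ng/mL) and ATP (1.25 mM) stimulation; lower signal means less secretion.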
VP16 counter: VP16 counterscreen qHTS for inhibitors of ROR gamma transcriptional activity. 310,000 compounds, 3.5% hits. Drosophila S2 Gal4-VP16 UAS-luciferase, luminescence, 20 h. Potency, µM (top dose mostly 53.6 µM), for the others: at the top dose activity, negative = inhibition, actives largely listed as inhibitors;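 also: Gal4-VP16 expression switched on by copper sulfate through the metallothionein promoter; potency is read from the fitted curve at half-maximal effect; nearly all actives have a fitted effect of over 50% in size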
ELG1 repair inh: qHTS screen for small molecules that inhibit ELG1-dependent DNA repair in human embryonic kidney (HEK293T) cells expressing luciferase-tagged ELG1 | HEK293T ELG1-luciferase reporter, luminescence, 16 h; DNA damage induced by 5-fluorouridine | Potency, µM (highest dose often 46.1 µM), for inactives: at the highest dose activity change, negative = inhibition, most hits filed as inhibitors | 330,000 compounds, 2.3% hits; also: potency is read from the fitted curve at half-maximal effect; nearly all actives have a fitted effect of over 55% in size
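Step one: seed 2,000 cells per well. Step two: pin-transfer compound or DMSO alongside 5-fluorouridine. Step three: incubate 16 hr, 37 °C, 5% CO2. Step four: add ONE-Glo, wait 30 min, read luminescence.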
TDP1 cell noCPT: qHTS for Inhibitors of human tyrosyl-DNA phosphodiesterase 1 (TDP1): qHTS in cells in absence of CPT; DT40 Tdp1-/- hTDP1 cells, no CPT, ATP luminescence, 48 h; Potency, µM (top dose mostly 46.2 µM), without a hit: at the top dose activity change, negative = growth inhibition, hits mostly inhibitors; 420,000 compounds, 15% hits; AID 686978, 2013; also: potency is read from the fitted curve at half-maximal effect; nearly all actives have a fitted effect of over 55% in size
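Growth of hTDP1-complemented DT40 Tdp1-knockout cells is measured by ATP luminescence after at least 48 hr compound exposure at 37 °C, with DMSO substituting for the 20 nM CPT used in the parallel screen.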
DT40 TDP1 CPT: qHTS for Inhibitors of human tyrosyl-DNA phosphodiesterase 1 (TDP1): qHTS in cells in presence of CPT; chicken DT40 Tdp1-/-;hTDP1 cells + 20 nM CPT, ATP luminescence, 48 h; Potency, µM (series often up to 46.2 µM), inactives show at the top dose activity change, negative = growth inhibition, actives largely listed as inhibitors; 420,000 compounds, 12% hits; also: potency is read from the fitted curve at half-maximal effect; nearly all actives have a fitted effect of over 55% in size
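Chicken DT40 Tdp1-/- cells complemented with human TDP1, 400 cells/well, exposed to compounds plus 20 nM camptothecin for at least 48 h at 37 C; viability read as ATP content by CellTiter-Glo luminescence.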
RORg inh: qHTS for inhibitors of ROR gamma transcriptional activity; AID 2551, 2010; Potency, µM (doses to about 53.6 µM), inactives show top-dose activity change, negative = inhibition, actives largely listed as inhibitors; 310,000 compounds, 5.4% hits; Drosophila S2 Gal4-RORgamma UAS-luciferase reporter, 20 h; also: potency is read from the fitted curve at half-maximal effect; nearly all actives have a fitted effect of over 60% in size
Target sequence (P51450 whole entry, looked up, the tested form may be a part): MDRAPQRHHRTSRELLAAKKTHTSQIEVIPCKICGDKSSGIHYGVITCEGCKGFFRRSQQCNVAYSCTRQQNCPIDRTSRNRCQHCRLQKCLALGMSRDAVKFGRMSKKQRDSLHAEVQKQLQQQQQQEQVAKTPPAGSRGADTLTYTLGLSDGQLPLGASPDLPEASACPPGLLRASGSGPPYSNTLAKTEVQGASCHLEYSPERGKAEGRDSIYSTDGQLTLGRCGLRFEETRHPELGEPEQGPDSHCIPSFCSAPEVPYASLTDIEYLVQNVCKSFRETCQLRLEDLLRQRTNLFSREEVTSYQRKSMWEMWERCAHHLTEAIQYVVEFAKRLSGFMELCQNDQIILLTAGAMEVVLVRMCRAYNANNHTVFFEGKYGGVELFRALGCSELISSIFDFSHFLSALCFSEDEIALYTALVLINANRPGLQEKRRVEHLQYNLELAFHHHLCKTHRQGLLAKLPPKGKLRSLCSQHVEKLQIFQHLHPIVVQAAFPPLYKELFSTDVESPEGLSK
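Luciferase reporter read in Schneider cells carrying Gal4-RORγ (mouse) and UAS-Photinus luciferase; cells given compound 1 h before 700 uM copper sulfate induction, then incubated 20 h at ambient temperature.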
* marks the source's active call; other numbers are inactive results; ? = inconclusive; · = not tested or not shown; ! = not confirmed by another sample; [ ] = remark or other dose. Unless noted, calls follow the shape of the dose curve; as a rule, active = well fitted curve in the direction sought with a large enough effect; inconclusive = small, poorly fitted or top-dose-only effect, or another doubt; inactive = no such curve, though single readings can be large; an effect the other way counts as inactive or inconclusive. % is scaled to controls: 0 for no effect and ±100 for the full control effect.

SMILES	IL-1B inflam inh	VP16 counter	ELG1 repair inh	TDP1 cell noCPT	DT40 TDP1 CPT	RORg inh
COCO[C@H]([C@@H](C)C=C(Br)Br)[C@@H](C)COCc1ccc(OC)cc1	·	1.5%	·	·	·	2.9%
CC(=O)c1c(C)[nH]c(C(=O)OCCCCN2C(=O)c3ccccc3C2=O)c1C	17.2	8.91µM*	6.51µM*	4.11µM*	8.2µM*	?
O=c1cc(-c2ccccc2)n2c(SCc3c(F)cccc3Cl)nnc2[nH]1	·	·	·	-4.9%	2.2%	·
CC(C)NC(=O)OCc1c(COC(=O)NC(C)C)c([N+](=O)[O-])n2c1CCC2	22.5	·	·	3.6%	-15.6%	·
Cc1ccccc1NC(=O)C1Cc2ccccc2CN1C(=O)c1ccco1 (stereo unspecified)	?	0.8%	?	-21.6%	-16.2%	7.8%
CC1CCC(=O)N(CCOc2ccccc2)CC1 (stereo unspecified)	-0.7	1.3%	?	-11.4%	?	0.2%
Cc1cc(C)cc(NC(=O)c2cccc(C(=O)Nc3cc(C)cc(C)c3)n2)c1	6.4	-3.6%	2.1%	?	?	8.2%
N#Cc1ccccc1CN1C(=O)NC2(CCCCCC2)C1=O	-17.3	2.6%	11.3%	-1.1%	0.7%	21.0%
Cc1ccc(C)c(NC(=O)c2nnn(CC(=O)Nc3cccc(C)c3C)c2N)c1	·	·	·	-1.6%	2.4%	·
Cc1ccccc1NC(=O)c1c(C)oc2ccc(O)c(CN3CCN(C)CC3)c12	·	·	·	?	16.4µM*	·
COCC(=O)N1CCC[C@@]2(CCN(Cc3ccc(C#N)cc3)C2)C1	·	-10.5%	·	-1.7%	0.0%	-7.2%
NS(=O)(=O)c1ccc(CCNC(=O)c2ccccc2Cc2ccccc2)cc1	-0.1	14.1%	-5.6%	?	?	37.3%
COCCNC(=O)Nc1ccc2c(c1)N(C)C(=O)c1ccccc1S2	-1.5	-10.4%	14.8%	-11.8%	9.5%	16.6%
Clc1cccc(CSc2ncnc3c2ncn3C2CCCCO2)c1 (stereo unspecified)	-23.6	·	·	16.4µM*	?	·
CCCCn1c(CCC)nc([N+](=O)[O-])c1Sc1ccc(Cl)cn1	?	10µM*	?	?	18.4µM*	?
Cc1noc(C)c1COc1ccc(CC(=O)NCc2ccccc2)cc1	124.7	2.4%	8.7%	0.517µM*	0.651µM*	11.4%
Cc1ccc(OCC(=O)NNC(=O)c2ccc(F)c(S(=O)(=O)N3CCOCC3)c2)cc1C	14.5	·	·	-9.5%	-23.7%	·
CCC1COC(c2cccn2Cc2ccccc2Cl)=N1 (stereo unspecified)	13.6	4.3%	-0.7%	-2.7%	-5.5%	8.91µM*
CCCN1CNc2c(c(=O)[nH]c(=S)n2CCc2cccc(OC)c2)C1	·	·	·	?	-5.0%	·
N#Cc1ccccc1NC(=O)CSC1=Nc2ccccc2C2CC=NN12 (stereo unspecified)	25.0	?	?	23.1µM*	14.6µM*	11.2µM*
CCOC(=O)C1CCN(CCCSc2ccc(C)cc2)CC1	3.4	·	·	-4.2%	-7.9%	·
CC(=O)c1cccc(NC(=S)NC(=O)c2ccc(C)cc2)c1	-6.5	12.6µM*	?	18.4µM*	?	10µM*
CSC(=NC#N)N1CCN(c2c(C)cccc2C)CC1	-13.5	13.7%[10 µM]	-1.2%	?	?	11.2µM*
CCOC(=O)C1(CCOc2ccccc2)CCN(S(=O)(=O)N(C)C)CC1	21.8	2.3%	0.4%	?	-86.1%	4.5%
Cc1ccc(S(=O)(=O)N2CCC(n3c(C)nc4cccnc43)CC2)c(C)c1	·	·	·	7.31µM*	6.51µM*	·
SMILES	IL-1B inflam inh	VP16 counter	ELG1 repair inh	TDP1 cell noCPT	DT40 TDP1 CPT	RORg inh
COc1ccc(C(CNC(=O)Nc2ccc(Cl)cc2)N2CCN(C)CC2)cc1 (stereo unspecified)	-23.0	-6.5%	12.5%	-10.0%	-24.0%	0.1%
Cc1ccc(-c2cc(C(=O)N3CCN(c4ccc(O)cc4)CC3)c3ccccc3n2)cc1	-23.7	·	?	?	?	·
CCOC(=O)c1ccc(S(=O)(=O)N2CCN(S(=O)(=O)CC)CC2)cc1	9.8	-4.3%	5.3%	-4.9%	-16.9%	-29.2%
O=C(C1CCC(CNS(=O)(=O)c2cccs2)CC1)N1CCN(c2ccc(F)cc2)CC1 (stereo unspecified)	?	-28.7%	9.2µM*	20.6µM*	?	?
O=C(O)CSc1nc2ccccc2n1-c1ccccc1	-81.3*	1.1%	10.3%	18.8%	11.5%	3.6%
CC(C)NC(=O)N1CCC2(CC1)CCN(C(=O)c1ccco1)CC2	·	19.3%	·	1.5%	8.6%	-26.6%
O=C(C1COc2ccccc2O1)N1CCN(c2nc3ccc([N+](=O)[O-])cc3s2)CC1 (stereo unspecified)	-7.1	·	?	23.1µM*	?	·
Cc1nc(NCc2ccco2)c2c3c(sc2n1)CCC3	-80.3*	4.3%	-27.7%	13µM*	13µM*	-19.4%
Cc1ccc(/C=C2\SC(=S)N(CCCC(=O)Nc3ccccc3C(=O)O)C2=O)cc1	26.4	?	-0.4%	6.8%	-6.5%	-26.7%
COC(=O)c1ccc2nc(Nc3nc4c(F)cc(F)cc4s3)sc2c1	21.8	1.12µM*	?	16.4µM*	?	0.316µM*
COc1ccc(C(O)c2nccn2Cc2ccccc2)cc1 (stereo unspecified)	-9.9	0.2%	0.6%	-14.4%	-29.2%	-24.0%
O=C(/C=C/c1ccco1)NC(=S)NNC(=O)c1ccco1	72.6	1.0%	13.0%	20.6µM*	16.4µM*	?
CCOC(=O)Cn1c(=O)oc2cc(S(=O)(=O)NCc3ccc(F)cc3)ccc21	·	·	·	-24.5%	-4.5%	·
CCOc1cccc(C(=O)N(Cc2ccc(N(C)C)cc2)CC2CCCO2)c1 (stereo unspecified)	·	·	·	16.4µM*	14.6µM*	·
